This is part of a sample that, as a whole, favours compounds with a hit. Of some 83,000 tested, about 20% had one in any assay.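 Note: values are percent growth. 100 is the growth of untreated cells, values between 100 and 0 indicate rising inhibition; between -100 and 0 indicates cell death.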 Active and inactive are the calls of the source. The calls were made as follows: active = growth percent below 10; inactive = the rest.

The first assay deals with MCF7 breast. In words: NCI-60 one-dose screen, 48 h (100 = growth as untreated, 0 = no growth, -100 = all killed). The settings on record: 10 µM unless noted.
For `O=C1N/C(=N/N=C(c2ccccc2)c2ccccc2)S/C1=C\c1ccc(Br)cc1`, the growth was 99.6% (inactive).

With `N#CC1=C(N)Oc2c(ccc3ccccc23)C1c1cc2ccccc2n2nnnc12` (stereo not given), the growth was 9.81% (active).

On to `O=C(NCCN1CCOCC1)c1cncnc1Nc1ccc2c(ccn2Cc2ccccn2)c1`, for which the growth is 97.8% (inactive).

`CN1CCN(Cc2ccc(NC(=O)c3cncc(C#Cc4cnc(N)c5ncccc45)c3)cc2Cl)CC1`: the growth is 65.6% (inactive).

Regarding `CC1(C)CC(=O)C2=C(C1)OC(C(=O)c1ccccc1)C2c1cccc(Oc2ccccc2)c1` (stereo not given), the growth was 28.5% (inactive).

`Cc1ccc2c(c1)CC(O)CC1C(=O)N(CCO)CC(=O)N21` (stereo not given): the growth was 96.8% (inactive).

On to `O=S(=O)(c1ccc(NCSc2nc3ccccc3s2)cc1)c1ccc(NCSc2nc3ccccc3s2)cc1`, for which the growth is 97.5% (inactive).

Take `Cc1ccc(C(F)(F)F)cc1N1CCN(C(=O)[C@H]2C[C@H]2c2ccc(C(F)(F)F)nc2)CC1`: the growth is 91.2% (inactive).

With `CNC(=O)c1cc(Oc2ccc3nc(NC(=O)Nc4ccc(F)cc4F)sc3c2)ccn1`, the growth was 66.8% (inactive).

On to `CSc1nn2c(-c3cc4cc(Br)ccc4oc3=O)ccnc2c1C#N`, for which the growth is 94.9% (inactive).

Regarding `CCCCCC(C)(O)C(C(=O)O)c1ccccc1` (stereo not given), the growth was 98.1% (inactive).

In the case of `O=C(O)CCCN1C(=O)CSC1=S`, the growth is 90.9% (inactive).

`COC(=O)c1c(C)nc(C)c2c1C(=O)C(Br)=C(NCCCCO)C2=O`: the growth is 37.8% (inactive).

For the molecule `COc1ccc(C(=O)/C=C/Nc2cc(-c3ccccc3)nn2-c2ccccc2)cc1`, the growth is 87.9% (inactive).

As to `Cc1ccc(Nc2oc(-c3ccccc3)nc2[P+](c2ccccc2)(c2ccccc2)c2ccccc2)cc1`, the growth is -20.2% (active).

On to `CNC1=C([N+](=O)[O-])C(c2ccc(OC)cc2)C(C#N)=C(c2ccc[nH]2)O1` (stereo not given), for which the growth was 86.4% (inactive).

In the case of `COc1ccc(-c2cn(Cc3ccc4c(Br)cc(Br)c(O)c4n3)nn2)cc1`, the growth was 67.4% (inactive).

On to `C#Cc1cccc(Nc2nc(Cl)nc3cc(NC(=O)CCl)ccc23)c1`, for which the growth is -49.5% (active).

Regarding `Cc1cc2nc(C(Cl)Cl)nc(-c3ccccc3)n2n1`, the growth is 41.5% (inactive).

`O=C(CSc1nnc(-c2cc(-c3ccc(Cl)cc3)nc3ccccc23)n1-c1ccccc1)Nc1ccc(Cl)cc1`: the growth is 88.3% (inactive).

As to `Clc1ccc(C2=Nn3c(nnc3-c3cc(Cl)cc(Cl)c3Cl)SC2)cc1`, the growth is 7.6% (active).

Turning to `C=CC(=O)Nc1ccc2ncnc(Nc3cccc(NS(=O)(=O)CCC)c3Cl)c2c1`, the growth was 56.2% (inactive).

Consider `C#CCOC(=O)C(N)CSSCC(N)C(=O)O` (stereo not given), for which the growth was 99.5% (inactive).

In the case of `CC(=O)/C(Br)=C/c1ccc(Br)o1`, the growth is 33% (inactive).

For the molecule `CSc1nc(N)c2c(n1)NC(c1ccccc1)C1CCc3ccccc3C1=N2` (stereo not given), the growth is 57.1% (inactive).

On to `Cn1cc(-c2csc(-c3cn(CCO)c4ccc(F)cc34)n2)c2cccnc21`, for which the growth was 34.9% (inactive).

Take `Nc1ncc(-c2ccc3ncnc(N4CCc5cc(F)c(Cl)cc54)c3c2)cn1`: the growth is 24.3% (inactive).

Regarding `C=C(C[n+]1ccccc1)[C@@H]1CC[C@]2(C(=O)OC)CC[C@]3(C)[C@H](CC[C@@H]4[C@@]5(C)CCC(=O)C(C)(C)[C@@H]5CC[C@]43C)[C@@H]12`, the growth is 82.9% (inactive).

`O=C(CSc1nc(-c2ccccc2)cn1-c1ccc(Cl)cc1)c1ccc([N+](=O)[O-])cc1`: the growth is 76.1% (inactive).

In the case of `O=CN1N=C(c2cccc(Nc3ccncc3)c2)CC1c1ccc2c(c1)OCO2` (stereo not given), the growth was 81.7% (inactive).

As to `CCN(CC)CCOc1ccc(/C(=C(\C)Cc2ccc(OC)cc2)c2ccc(O)cc2)cc1`, the growth was -14.8% (active).

Turning to `Cc1nc2cccc(NCc3ccc(C(=O)NO)cc3)c2c(=O)n1-c1ccccc1`, the growth was 67.1% (inactive).

As to `COc1ccc(/C=C2/CCc3cc4ccc(OC)cc4[o+]c32)c(O)c1`, the growth was 48.1% (inactive).

Turning to `CCCC1Cc2cc(-n3nc(C)c4c3CC(C)(C)CC4=O)cc(NC3CCC(O)CC3)c2C(=O)N1` (stereo not given), the growth was 36.5% (inactive).

Take `C#Cc1cccc(Nc2ncnc3ccc(-c4cnc(Cl)c(NS(C)(=O)=O)c4)cc23)c1`: the growth was -0.512% (active).

In the case of `O=C1/C(=C/c2cccc(Br)c2)COc2ccc(O)c(O)c21`, the growth was 6.49% (active).

Regarding `C=C(C)[C@@H]1CC[C@]2(COC(=O)c3cccnc3)CC[C@]3(C)[C@H](CC[C@@H]4[C@@]5(C)CCCN(C(=O)c6cccnc6)C(C)(C)[C@@H]5CC[C@]43C)[C@@H]12`, the growth was 25.6% (inactive).

Consider `C[C@@H]1N=C(c2ccc(Cl)cc2Cl)Nc2nc3ccccn3c2C1=O`, for which the growth was 16.8% (inactive).

Turning to `CCCC[N+]1(C)CCN=C1Cc1ccccc1` (stereo not given), the growth is 100% (inactive).

Regarding `O=C(OCC(O)(CO)C(=O)NC12CC3CC(CC(C3)C1)C2)c1ccc(Cl)cc1` (stereo not given), the growth is 91.6% (inactive).

Another assay deals with HCT-116 colon. Described as above. Particulars: 10 µM unless noted.
As to `O=C1N/C(=N/N=C(c2ccccc2)c2ccccc2)S/C1=C\c1ccc(Br)cc1`, the growth is 81.8% (inactive).

Turning to `N#CC1=C(N)Oc2c(ccc3ccccc23)C1c1cc2ccccc2n2nnnc12` (stereo not given), the growth was -5.37% (active).

`O=C(NCCN1CCOCC1)c1cncnc1Nc1ccc2c(ccn2Cc2ccccn2)c1`: the growth is 105% (inactive).

On to `CN1CCN(Cc2ccc(NC(=O)c3cncc(C#Cc4cnc(N)c5ncccc45)c3)cc2Cl)CC1`, for which the growth was 14.6% (inactive).

For the molecule `CC1(C)CC(=O)C2=C(C1)OC(C(=O)c1ccccc1)C2c1cccc(Oc2ccccc2)c1` (stereo not given), the growth is 33.8% (inactive).

On to `Cc1ccc2c(c1)CC(O)CC1C(=O)N(CCO)CC(=O)N21` (stereo not given), for which the growth is 95.9% (inactive).

In the case of `O=S(=O)(c1ccc(NCSc2nc3ccccc3s2)cc1)c1ccc(NCSc2nc3ccccc3s2)cc1`, the growth was 86.5% (inactive).

As to `Cc1ccc(C(F)(F)F)cc1N1CCN(C(=O)[C@H]2C[C@H]2c2ccc(C(F)(F)F)nc2)CC1`, the growth was 93.4% (inactive).

Take `CNC(=O)c1cc(Oc2ccc3nc(NC(=O)Nc4ccc(F)cc4F)sc3c2)ccn1`: the growth is 20.7% (inactive).

As for `CSc1nn2c(-c3cc4cc(Br)ccc4oc3=O)ccnc2c1C#N`, the growth was 94.3% (inactive).

Turning to `CCCCCC(C)(O)C(C(=O)O)c1ccccc1` (stereo not given), the growth is 99.2% (inactive).

As for `O=C(O)CCCN1C(=O)CSC1=S`, the growth was 102% (inactive).

With `COC(=O)c1c(C)nc(C)c2c1C(=O)C(Br)=C(NCCCCO)C2=O`, the growth was 34.3% (inactive).

Turning to `COc1ccc(C(=O)/C=C/Nc2cc(-c3ccccc3)nn2-c2ccccc2)cc1`, the growth is 85.9% (inactive).

`Cc1ccc(Nc2oc(-c3ccccc3)nc2[P+](c2ccccc2)(c2ccccc2)c2ccccc2)cc1`: the growth was -66.4% (active).

On to `CNC1=C([N+](=O)[O-])C(c2ccc(OC)cc2)C(C#N)=C(c2ccc[nH]2)O1` (stereo not given), for which the growth is 99% (inactive).

`COc1ccc(-c2cn(Cc3ccc4c(Br)cc(Br)c(O)c4n3)nn2)cc1`: the growth was 77.8% (inactive).

For the molecule `C#Cc1cccc(Nc2nc(Cl)nc3cc(NC(=O)CCl)ccc23)c1`, the growth was -90.1% (active).

Regarding `Cc1cc2nc(C(Cl)Cl)nc(-c3ccccc3)n2n1`, the growth is 41.1% (inactive).

With `O=C(CSc1nnc(-c2cc(-c3ccc(Cl)cc3)nc3ccccc23)n1-c1ccccc1)Nc1ccc(Cl)cc1`, the growth is 86.3% (inactive).

On to `Clc1ccc(C2=Nn3c(nnc3-c3cc(Cl)cc(Cl)c3Cl)SC2)cc1`, for which the growth was 13.7% (inactive).

Turning to `C=CC(=O)Nc1ccc2ncnc(Nc3cccc(NS(=O)(=O)CCC)c3Cl)c2c1`, the growth was 67.9% (inactive).

In the case of `C#CCOC(=O)C(N)CSSCC(N)C(=O)O` (stereo not given), the growth is 91.8% (inactive).

In the case of `CC(=O)/C(Br)=C/c1ccc(Br)o1`, the growth is -66.2% (active).

For the molecule `CSc1nc(N)c2c(n1)NC(c1ccccc1)C1CCc3ccccc3C1=N2` (stereo not given), the growth was 32.3% (inactive).

Take `Cn1cc(-c2csc(-c3cn(CCO)c4ccc(F)cc34)n2)c2cccnc21`: the growth is 35.8% (inactive).

With `Nc1ncc(-c2ccc3ncnc(N4CCc5cc(F)c(Cl)cc54)c3c2)cn1`, the growth was 46.9% (inactive).

Take `C=C(C[n+]1ccccc1)[C@@H]1CC[C@]2(C(=O)OC)CC[C@]3(C)[C@H](CC[C@@H]4[C@@]5(C)CCC(=O)C(C)(C)[C@@H]5CC[C@]43C)[C@@H]12`: the growth was 96.9% (inactive).

On to `O=C(CSc1nc(-c2ccccc2)cn1-c1ccc(Cl)cc1)c1ccc([N+](=O)[O-])cc1`, for which the growth is 66.9% (inactive).

On to `O=CN1N=C(c2cccc(Nc3ccncc3)c2)CC1c1ccc2c(c1)OCO2` (stereo not given), for which the growth is 83.1% (inactive).

Turning to `CCN(CC)CCOc1ccc(/C(=C(\C)Cc2ccc(OC)cc2)c2ccc(O)cc2)cc1`, the growth is -34.8% (active).

For `Cc1nc2cccc(NCc3ccc(C(=O)NO)cc3)c2c(=O)n1-c1ccccc1`, the growth is -32.6% (active).

Take `COc1ccc(/C=C2/CCc3cc4ccc(OC)cc4[o+]c32)c(O)c1`: the growth was -64.1% (active).

For the molecule `CCCC1Cc2cc(-n3nc(C)c4c3CC(C)(C)CC4=O)cc(NC3CCC(O)CC3)c2C(=O)N1` (stereo not given), the growth is 15.4% (inactive).

As to `C#Cc1cccc(Nc2ncnc3ccc(-c4cnc(Cl)c(NS(C)(=O)=O)c4)cc23)c1`, the growth is -55% (active).

As to `O=C1/C(=C/c2cccc(Br)c2)COc2ccc(O)c(O)c21`, the growth is -51% (active).

As to `C=C(C)[C@@H]1CC[C@]2(COC(=O)c3cccnc3)CC[C@]3(C)[C@H](CC[C@@H]4[C@@]5(C)CCCN(C(=O)c6cccnc6)C(C)(C)[C@@H]5CC[C@]43C)[C@@H]12`, the growth was 28.1% (inactive).

Regarding `C[C@@H]1N=C(c2ccc(Cl)cc2Cl)Nc2nc3ccccn3c2C1=O`, the growth is 28.1% (inactive).

As for `CCCC[N+]1(C)CCN=C1Cc1ccccc1` (stereo not given), the growth was 101% (inactive).

As for `O=C(OCC(O)(CO)C(=O)NC12CC3CC(CC(C3)C1)C2)c1ccc(Cl)cc1` (stereo not given), the growth is 99.8% (inactive).
